Bioassay records from PubChem BioAssay.
Myeloid diff 2: compounds promoting myeloid differentiation | ER-HoxA9 myeloid progenitors, lysozyme-GFP differentiation, flow cytometry | calls only at 10 µM | hit rate 1% among 360,000 | AID 624256;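 active = normalized GFP-positive differentiation at or above the plate's own cutoff, the solvent-only control mean plus 3 SD; inconclusive = no clear call, values can overlap the other calls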;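 note: cells exposed to compound for four days before flow analysis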
Glyco luc inh: blocks N-linked glycosylation in D54 reporter cells. D54 ERlucT glycosylation luciferase reporter, 24 h; percent of 100 nM tunicamycin response. AID 588692. reporter increase, % at 12.5 µM. hit rate 0.23% among 360,000;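 active = mean luciferase reporter signal, scaled so untreated is 0 and the glycosylation-blocking control 100, at or above a set limit in every replicate; inconclusive = mean reaches the limit but not every replicate does; inactive = mean below the limit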;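 note: luciferase carries N-glycosylation sites so blocking glycosylation raises the light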
ABCB6 inh 2: blocks the human ABCB6 transporter | Q9NP58 | K562-ABCB6 porphyrin accumulation, flow cytometry, 1 h; active compounds read low | fluorescence ratio to DMSO, % at 10 µM | hit rate 0.19% among 360,000 | AID 602162;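 active = fluorescence ratio to DMSO below 75%, the collection mean minus 3 SD; inconclusive = too few cells collected in the well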;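 note: signal is porphyrin accumulated inside mitochondria; lower ratio means ABCB6 inhibition with less porphyrin fluorescence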
Vif imaging: inhibitors of HIV Vif. HEK293T cells, Vif self-association by quenched fluorescence, imaging, 24 h. inhibition, % at 7.49 µM. hit rate 0.35% among 340,000. AID 602346; in the data active = inhibition above about 50%, passing the limit was not always enough; inconclusive = no clear call, values can overlap the other calls; inactive = below about 31%
RAD54 inh: blocks human RAD54 Holliday junction branch migration; Q92698; FAM/BHQ fluorescence; inhibition, % at 10.4 µM; hit rate 0.14% among 360,000;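 active = mean normalized replicate activity at least 40 and at least half of replicates scoring 40 or more; inconclusive = only one of the two criteria met; inactive = mean below 40 and under half of replicates reaching 40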;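 note: inhibitors cause a drop in the FAM fluorescence signal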
Target sequence (Q92698 whole entry, looked up): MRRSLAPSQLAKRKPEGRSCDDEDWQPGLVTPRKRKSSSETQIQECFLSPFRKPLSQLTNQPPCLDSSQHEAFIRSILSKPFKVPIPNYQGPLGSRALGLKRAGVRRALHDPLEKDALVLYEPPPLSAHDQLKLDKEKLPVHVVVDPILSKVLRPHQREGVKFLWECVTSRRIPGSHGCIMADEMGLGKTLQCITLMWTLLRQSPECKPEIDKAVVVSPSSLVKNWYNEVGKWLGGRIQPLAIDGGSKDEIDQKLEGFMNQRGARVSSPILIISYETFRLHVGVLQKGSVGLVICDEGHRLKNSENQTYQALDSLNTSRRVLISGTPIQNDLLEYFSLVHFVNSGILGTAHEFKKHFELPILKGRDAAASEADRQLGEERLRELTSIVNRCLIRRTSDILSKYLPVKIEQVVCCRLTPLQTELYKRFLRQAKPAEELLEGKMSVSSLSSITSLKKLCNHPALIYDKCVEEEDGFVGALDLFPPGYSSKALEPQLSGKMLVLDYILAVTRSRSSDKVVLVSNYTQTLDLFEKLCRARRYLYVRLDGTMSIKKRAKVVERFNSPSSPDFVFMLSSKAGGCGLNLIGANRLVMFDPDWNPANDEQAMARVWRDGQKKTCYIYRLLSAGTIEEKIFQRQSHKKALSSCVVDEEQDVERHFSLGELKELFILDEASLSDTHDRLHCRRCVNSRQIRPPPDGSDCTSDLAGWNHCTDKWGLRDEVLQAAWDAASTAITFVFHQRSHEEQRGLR
A number is an active result; i = inactive; ? = inconclusive; nt = no result shown; + = active, no number. Hits are enriched below; roughly 1.6% of the tested compounds scored in any of these assays.

SMILES	Myeloid diff 2	Glyco luc inh	ABCB6 inh 2	Vif imaging	RAD54 inh
CO[C@@H]1CN(C)C(=O)c2cc(NC(=O)C3CCC3)ccc2OC[C@@H](C)N(Cc2ccncc2)C[C@@H]1C	nt	nt	nt	nt	i
Cn1c(=O)oc2cc(S(=O)(=O)N3CCN(c4ccccc4)CC3)ccc21	+	i	i	i	i
CCCNC(=O)Cn1c(=O)/c(=C\c2ccc(-c3ccc([N+](=O)[O-])cc3)o2)s/c1=C\C(=O)C(C)(C)C	+	i	i	nt	i
NCCCC(=O)O	i	i	i	i	i
Cc1ccc(Nc2ncccc2C(=O)O)cc1C	i	i	i	i	i
Cc1nc(SCC(=O)NCC2CCCO2)c2c3c(sc2n1)CCC3 (stereo unspecified)	i	i	i	i	i
C[C@@H]1CN([C@H](C)CO)C(=O)c2cc(C#Cc3ccccc3)cnc2O[C@@H]1CN(C)C(=O)CCN1CCCCC1	nt	nt	nt	nt	i
CN(C)c1ccc(/C=C2\SC(N3CCCCC3)=NC2=O)cc1	i	i	i	196	i
CC[C@]12c3[nH]c4cc(-c5ccco5)ccc4c3CCN1C(=O)[C@@H](CC(=O)NCCCn1ccnc1)C[C@@H]2C(=O)N1CCN(C(=O)C2CC2)CC1	+	i	i	nt	i
CCC(=O)NC1=C(Nc2ccc(N)cc2)C(=O)c2ccccc2C1=O	+	i	i	i	i
Cc1cc(/C=C2/C(=O)N(C)C(=S)N2C)ccc1N1CCCC1	i	i	i	i	nt
Cc1ccc(S(=O)(=O)c2nc(S(C)(=O)=O)sc2N2CCCCC2C)cc1 (stereo unspecified)	+	i	i	i	i
O=C(/C=C/c1ccccc1)c1ccc2c3c(cccc13)CC2	i	46.6	i	nt	nt
Clc1ccc(C2=Nn3c(nnc3-c3n[nH]c4c3CCC4)SC2)cc1	?	37	i	i	i
COc1ccc(C(=O)C(OC(=O)c2ccc(C)c(NC(C)=O)c2)c2ccccc2)cc1 (stereo unspecified)	+	i	i	i	i
CC(=O)Nc1ccc2c(c1)C(=O)N(C)[C@@H]1CC[C@H](CC(=O)NCC3CC3)O[C@H]1CO2	nt	nt	nt	nt	i
O=C(Nc1ccccc1C(=O)Nc1ccncc1)c1cccc([N+](=O)[O-])c1	i	i	i	i	i
COc1cc(C=NNC(=O)C(=O)Nc2cccc(Cl)c2)cc(OC)c1O	+	i	i	i	i
O=C1CCCC2=C1C(c1ccc(O)c(Br)c1)C1=C(CCCC1=O)N2c1ccccc1	+	i	i	i	nt
NC(=O)c1c(NC(=O)c2ccccc2)sc2c1CCN(Cc1ccccc1)C2	i	i	i	i	i
O=C(CCc1ccc(O)cc1)NN=Cc1ccc2c(c1)OCO2	+	i	i	i	i
CCn1c2ccc(C)cc2c2nnc(SCCN3CCOCC3)nc21	i	i	i	i	nt
Cc1ccc(O)c(NC(=O)c2ccc3c(c2)C(=O)N(Cc2cccnc2)C3=O)c1	+	i	i	i	i
CC(=O)O/N=C/c1c(N2CCOCC2)n(C)c2ccccc12	i	i	52	i	i
Nc1nc(N)c(Cc2ccc(Cl)cc2Cl)c(N)n1	+	i	i	i	nt
SMILES	Myeloid diff 2	Glyco luc inh	ABCB6 inh 2	Vif imaging	RAD54 inh
CC(=O)Nc1ccc2nc3c(=O)n(C)c(=O)n(C)c3nc2c1	+	i	i	i	nt
CCCOc1ccccc1/C=C(\C#N)C(=O)Nc1cccc(C)n1	+	i	i	i	i
COc1ccc(S(=O)(=O)N[C@H]2C=C[C@H](CC(=O)N3CCC(Cc4ccccc4)CC3)O[C@@H]2CO)cc1	nt	nt	nt	nt	i
Cc1ccc(-c2csc3nc(C)n(N)c(=O)c23)cc1	i	i	i	i	i
Cc1ccc(C(=O)OCC(=O)NCc2ccccc2)cc1S(=O)(=O)N1CCCCC1	i	i	i	i	i
CC(C)CC#Cc1cnc2c(c1)C(=O)N([C@H](C)CO)C[C@@H](C)[C@H](CN(C)C(=O)C1CCOCC1)O2	nt	nt	nt	nt	i
CC(C)NC(=O)Nc1ccc2c(c1)C(=O)N([C@@H](C)CO)C[C@H](C)[C@@H](CN(C)Cc1ccc(C(F)(F)F)cc1)OCCCC[C@@H](C)O2	nt	nt	nt	nt	i
Cc1nnc2ccc(-c3ccc(NS(=O)(=O)c4ccccc4[N+](=O)[O-])cc3)nn12	i	i	i	76	i
Cc1noc(C)c1S(=O)(=O)N(C)C[C@@H]1OCCCC[C@@H](C)Oc2ccc(NS(=O)(=O)c3ccc(F)cc3)cc2C(=O)N([C@H](C)CO)C[C@@H]1C	nt	nt	nt	nt	i
COc1ccc2cc(CN(CC3CCCO3)S(=O)(=O)c3ccc(C(C)=O)cc3)c(=O)[nH]c2c1 (stereo unspecified)	+	i	i	i	nt
CNC(=O)C[C@@H]1CC[C@H]2[C@H](COc3ccc(NC(=O)c4ccc(OC)cc4)cc3C(=O)N2C)O1	nt	nt	nt	nt	i
Cc1cccc(S(=O)(=O)N2C[C@H](O)COC[C@@H]3O[C@H](CC(=O)Nc4ccc(-c5ccccc5)cc4)CC[C@H]32)c1	nt	nt	nt	nt	i
CCN(CCCNC(=O)C1CCC(=O)N1Cc1ccc(C)cc1)c1cccc(C)c1 (stereo unspecified)	i	i	i	51.5	i
Cc1ccccc1S(=O)(=O)N1CCCCN2[C@H](CO)[C@@H](c3ccc(-c4ccccc4)cc3)[C@H]2C1	nt	nt	nt	nt	i
COC(=O)c1cc(OC)c(OC)cc1NC(=S)NC(=O)c1ccco1	i	39.6	i	i	i
O=C(N[C@H]1CC[C@@H](CCNS(=O)(=O)c2ccc(F)cc2)O[C@H]1CO)C1CCOCC1	nt	nt	nt	nt	i
c1cc2nc(C34CC5CC(CC(C5)C3)C4)[nH]c2cn1	+	i	i	i	nt
CN(C)C=Nc1ncc2c3ccccc3n(CCN(C)C)c2c1C#N	i	i	i	i	88
COc1ccc(CC(N)c2csc(Nc3cccc(OC)n3)n2)cc1 (stereo unspecified)	i	i	i	i	i
c1ccc(-c2noc(-c3cccnc3)n2)nc1	+	i	i	i	i
CCCN1C[C@H](C)[C@H](OC)CN(C)C(=O)c2cc(NC(=O)c3cccc(F)c3)ccc2OC[C@@H]1C	nt	nt	nt	nt	i
O=c1/c(=C\c2ccc(O)cc2)sc2n1C(c1ccccc1)C(c1ccccc1)=NN=2 (stereo unspecified)	+	i	i	i	i
CC1(C(=O)Nc2ccc3[nH]ncc3c2)CCN1C(=O)CC(c1ccccc1)c1ccccc1 (stereo unspecified)	i	i	i	i	i
COc1ccc(-c2noc(CCC(=O)Nc3cccnc3)n2)cc1	+	i	i	i	i
C[C@H]1CN([C@@H](C)CO)C(=O)c2cc(-c3ccc(C#N)cc3)cnc2O[C@H]1CN(C)C(=O)Nc1ccccc1	nt	nt	nt	nt	i
